Data on 98 compounds can be found in PubChem BioAssay AID1626 (SRMLSC, 2009).

Out of some 220,000 compounds screened, about 2,000 (0.91%) were called active. About 2% were inconclusive and are not listed. The list is a sample of the results. Potency and affinity values are given separately. Values without a mark were called inactive. No stated cut-off is given here; in the data, inconclusive means inhibition above about 80% without an active follow-up result; inactive means below that; test concentration not stated here.

A short description of the test: M. tuberculosis H37Rv growth inhibitors, H37Rv strain (AID 1626).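 Further: bacteria incubated seven days before Alamar blue readout; 0% = bacteria only wells and 100% = bacteria with antibiotic wells.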 As to conditions: hits give high values, concentration not given here.
Turning to `Cc1cccc(N2CCN(Cc3ccoc3)CC2)c1C`, the inhibition was 2.81%. With `Cc1cc(C)n(-c2nc(SCCN(C)C)c3c4c(sc3n2)COC(C)(C)C4)n1`, the inhibition is 14.6%.

For `Cc1cc(C)n(-c2nc(SCC(=O)Nc3nccs3)c3c4c(sc3n2)COC(C)(C)C4)n1`, the inhibition is 23.3%. With `Cc1cc(C)n(-c2nc(SCC(=O)O)c3c4c(sc3n2)CCCC4)n1` the figure was 63.1%.

As to `Cc1cc(C)n(-c2nc(NCCCN(C)C)c3c4c(sc3n2)CCCC4)n1`, the inhibition was 17.3%. With `CC1(C)Cc2c(sc3nc(SCC(=O)O)[nH]c(=O)c23)CO1` the figure was -1.16%; with `CCCN(CC(=O)Nc1ccc(F)c(F)c1F)Cc1cc(=O)n2ccsc2n1`, -1.11%; with `O=C(NCc1ccco1)C12CC3CC(C1)CC(C(=O)NCc1ccco1)(C3)C2`, -5.09%. With `O=c1c2ccccc2nc(-c2cccc(Cl)c2)n1O` the figure was 66.9%; with `O=c1c2ccccc2nc(-c2ccccc2Cl)n1O`, 2.24%; with `CC1CC(C)CN(c2ccc(C(=O)NCc3ccc4c(c3)OCO4)cc2[N+](=O)[O-])C1` (stereo not drawn), 13.2%. Regarding `Cc1ccccc1C(=O)Nc1ccc(C(=O)N/N=C/c2ccc(O)c(Br)c2)cc1`, the inhibition is 6.55%.

For `CCOC(=O)N1CCC(NC(=O)C2CCCN(C(=O)c3cc4sccc4n3C)C2)CC1` (stereo not drawn), the inhibition is -2.27%. For the compound `O=C(NCCN1CCN(c2ccccc2)CC1)c1cccn2c(=O)c3ccccc3nc12`, the inhibition was 5.61%. With `Cc1cc(Cl)n2nc(C)c(-c3ccc(Cl)cc3)c2n1` the figure was 0.72%; with `COc1ccc(CCNc2cc(C)nc3c(-c4ccccc4)cnn23)cc1OC`, 1.98%; with `Cc1cc(NCCC(C)C)n2nc(C)c(-c3ccccc3)c2n1`, 11.3%.

In the case of `COCCNc1cc(C)nc2c(-c3ccccc3OC)c(C)nn12`, the inhibition is -2.69%.

Take `CCOC(=O)c1ccc(NC(=O)C2CCN(C(=O)c3ccc(OC)c(OC)c3)CC2)cc1`: the inhibition is -6.93%.

`O=C(NC1=NCCCCC1)c1cccc2ccccc12`: the inhibition is -1.94%. With `COc1cccc(CNCCSc2nnnn2C)c1` the figure was 6.16%; with `CCNC(=O)N1CCCC(C(=O)c2ccc3cc(OC)ccc3c2)C1` (stereo not drawn), -5.17%.

With `COC(=O)c1ccc(CSc2nnc3c(Cl)cc(Cl)cn23)o1`, the inhibition was -5.19%. Turning to `CCc1ccc(NC(=O)N(Cc2ccco2)C(C)c2cccs2)cc1` (stereo not drawn), the inhibition is 0.17%.

Take `CCN(CCCNC(=O)C1CCC(=O)N1C1CCCC1)c1cccc(C)c1` (stereo not drawn): the inhibition was 0.34%. With `Cc1c(C(=O)Oc2cccc3ccccc23)cnn1-c1ccccc1` the figure was 27.3%. `COc1ccc(OC(=O)c2c(C)nn(-c3ccccc3)c2C)cc1`: the inhibition was -12.3%.

As to `NC(=O)CSc1nnnn1-c1ccc(OC(F)(F)F)cc1`, the inhibition was -7.21%. As to `CCC1=CCN(CCc2c(C)[nH]c3ccccc23)CC1`, the inhibition was -0.79%. With `NNC(=S)Nc1c(Br)cc(F)cc1Br` the figure was -5.67%; with `COc1cccc(C2=NC(C)(C)NC(c3ccccc3O)C2)c1` (stereo not drawn), 4.8%; with `Clc1ccc2nc(-c3ccc4c(c3)OCO4)cn2c1`, 4.92%. Take `CCOc1ccccc1C1N=C(c2ccc(OC)cc2)CC(c2ccccc2O)N1` (stereo not drawn): the inhibition was 7.98%. With `CCC1(C)N=C(c2ccc3c(c2)OCO3)CC(c2ccccc2O)N1` (stereo not drawn) the figure was 14.6%. With `CN1CCC(N(C)CC(=O)Nc2ccccc2N2CCOCC2)CC1` the figure was 13.7%; with `O=C(NCCCO)NC(=S)c1cccc2ccccc12`, -0.39%; with `Cc1ccc(C)c(SCC(=O)Nc2cccnc2Cl)c1`, 18.9%.

On to `Cc1cc(NC(=O)CSc2nnc(Nc3ccccc3C)s2)no1`, for which the inhibition is -2.04%.

As to `CCc1ccccc1NC(=O)CN(C)C(=O)CSc1nnc(Nc2cccc(C)c2)s1`, the inhibition is 6.25%. With `CCc1ccc(Nc2nnc(SCC(=O)NC(=O)c3cccn3C)s2)cc1` the figure was 2.04%; with `CCc1ccc(Nc2nnc(SCC(=O)Nc3ccc(C(=O)O)cc3)s2)cc1`, -5.8%. For the compound `Cc1cccc(Nc2nnc(SCC(=O)Nc3ccc(C(=O)O)cc3)s2)c1`, the inhibition is 13.8%.

Regarding `CCOC(=O)c1cc2c(ccn2-c2ccc(F)cc2)n1CC(=O)N1CCN(C(=O)c2ccco2)CC1`, the inhibition is -1.91%.

Consider `Clc1ccccc1CNC1CN2CCC1CC2` (stereo not drawn), for which the inhibition was 5.7%. On to `CCNc1ncnc2c1cnn2C`, for which the inhibition is -10.7%.

On to `Cc1ccc(SCc2[nH]nc3c2C2(C(=O)Nc4ccc([N+](=O)[O-])cc42)C(C#N)=C(N)O3)cc1` (stereo not drawn), for which the inhibition was -2.15%. Take `COc1ccc(CNc2nc3ccccc3n2CCN2CCCCC2)cc1`: the inhibition was -0.5%. With `CCN(CC)c1ccc(CNc2nc3ccccc3n2CCN2CCOCC2)cc1` the figure was 6.6%; with `Cc1ccc(S(=O)(=O)NCc2ccc(C(=O)N(C)CCC#N)cc2)cc1`, 4.15%; with `Cc1ccc(NC(=O)c2cnccn2)cc1`, 3.69%. On to `O=C(Nc1ccc(Cl)c(C(F)(F)F)c1)c1ccco1`, for which the inhibition is 10.7%.

On to `O=C(CCNc1cccc(C(F)(F)F)c1)c1ccco1`, for which the inhibition is 53.5%. With `O=C(COC(=O)CCS(=O)(=O)c1ccc(Cl)cc1)NC1CCCCC1` the figure was 0.69%. On to `Cc1cc(NC(=O)CSc2nnc(-c3ccc(O)cc3)o2)no1`, for which the inhibition was -6.89%. In the case of `Cc1cc(NC(=O)CSc2nnc(COc3ccccc3)o2)no1`, the inhibition was 3.02%. With `Cc1ccc(-c2nnc(SCCC(=O)N3CCOCC3)o2)cc1` the figure was 77.5%; with `Cc1cc(NC(=O)CSc2nnc(Cc3ccccc3)o2)no1`, -8.58%; with `O=C(CCSc1nnc(-c2ccc(O)cc2)o1)N1CCOCC1`, -1.1%.

In the case of `COc1cccc(-c2nnc(SCC(=O)Nc3cc(C)on3)n2C)c1`, the inhibition is -2.38%. With `CCOc1ccc(-c2nnc3ccc(SCC(=O)Nc4cc(C)on4)nn23)cc1` the figure was 4.14%.

For the compound `Cc1cc(NC(=O)CSc2nnc(-c3ccco3)o2)no1`, the inhibition is -3.8%. For the compound `COc1cc(OC)c(Nc2cc(C)nc3nc(C)nn23)cc1Cl`, the inhibition was 10.9%. On to `COc1ccccc1N1CCN(C(c2ccc(Cl)cc2)c2nnnn2C(C)(C)C)CC1` (stereo not drawn), for which the inhibition was 3.99%. With `COc1ccc(-n2c(O)c(C=Nc3c(C)n(C)n(-c4ccccc4)c3=O)c(=O)[nH]c2=O)cc1` the figure was 6.56%; with `CN(c1ccc(C(=O)N2CCN(Cc3ccc4c(c3)OCO4)CC2)cc1)S(=O)(=O)c1ccccc1`, 7.14%; with `O=C(Nc1cccc(NC(=S)NC(=O)c2cccs2)c1)c1ccccc1`, -2.28%. With `CSc1cccc(NC(=S)N(CCC(C)C)C2CCN(C(C)=O)CC2)c1` the figure was -6.61%; with `CC(N)C(=O)c1ccco1` (stereo not drawn), -3.4%; with `COc1ccccc1NC(=S)NNC(=O)c1cc(C)nn1C`, -9.1%.

Turning to `COc1ccccc1-c1nnc(SCC(=O)Nc2c(Cl)cccc2Cl)o1`, the inhibition was -3.32%. Turning to `Cc1cc(NC(=O)CSc2ccc3c(c2)OCCO3)no1`, the inhibition was -5.76%. With `Cc1ccc(NCc2nnc(SCC(=O)Nc3cc(C)on3)n2C)cc1` the figure was -5.91%; with `O=C(CSc1nnc(-c2ccc(O)cc2)o1)Nc1ccc2c(c1)OCCO2`, -0.38%; with `COc1ccc(-c2nnc(SCC(=O)Nc3cc(F)ccc3C)o2)cc1`, -6.49%. Consider `Cc1cc(NC(=O)CSc2nnc(-c3ccoc3C)o2)no1`, for which the inhibition was 4.02%.

On to `COc1ccc(-c2nnc(SCC(=O)Nc3nncs3)o2)cc1`, for which the inhibition is 1.2%. For `COc1ccccc1-n1c(CNc2ccc(F)cc2)nnc1SCC(=O)Nc1cc(C)on1`, the inhibition was -4.09%. `Cc1cccc(NN=C2c3ccccc3-c3ccccc32)c1`: the inhibition is 1.34%.

Consider `Cc1cc(C)nc(SCc2nnc(SCC(=O)Nc3ccc(C)c(C)c3)o2)n1`, for which the inhibition was 0.69%.

Regarding `Cc1ccc(-c2nn3c(C)nnc3s2)cc1NC(=O)c1ccc(-c2ccc(Cl)cc2Cl)o1`, the inhibition is -7.97%.

Take `Cc1ccccc1CSCC(=O)NC1CCCC1`: the inhibition was 3.78%. Consider `Cc1ccccc1NC(=S)N(C)Cc1cn(C)c2ccccc12`, for which the inhibition was 2.82%. In the case of `O=C(CSc1nnc(-c2ccc(F)cc2)o1)NC1CCCCC1`, the inhibition was -0.23%. Regarding `COc1ccc(CCNC(=O)CSc2nnc(-c3ccc(F)cc3)o2)cc1OC`, the inhibition is -1.7%. As to `O=C(O)CCc1nn2c3ccccc3n(CCO)c2nc1=O`, the inhibition is 2.12%. In the case of `Cc1ccc(-c2csc3nc[nH]c(=O)c23)cc1`, the inhibition is -5.48%. In the case of `S=c1[nH]cnc2scc(-c3ccc(Cl)cc3)c12`, the inhibition is 76.4%. For the compound `Cn1c(C(C#N)C(=O)c2sc3ccccc3c2Cl)nc2ccccc21` (stereo not drawn), the inhibition is 94.3%. With `O=C(Nc1nc2ccccc2n1CCN1CCCCC1)c1ccco1` the figure was 6.64%; with `COc1ccc(/C=C/C(=O)Nc2nc(N)n(-c3ccccc3)n2)cc1`, 6.8%; with `Nc1nc(NC(=O)/C=C/c2ccccc2)nn1-c1ccccc1`, -0.46%. With `O=C(Nc1nc2ccccc2n1Cc1ccc(Cl)cc1)c1ccco1` the figure was 16.1%. With `Cc1ccc(Cn2c(NS(=O)(=O)c3ccccc3)nc3ccccc32)cc1` the figure was 84.8%. Regarding `CCCn1c(NCc2ccco2)nc2ccccc21`, the inhibition was -3.29%. With `Cn1c(C(C#N)C(=O)Cc2cccc3ccccc23)nc2ccccc21` (stereo not drawn) the figure was -15.5%; with `CC(O)C1C(=O)OC2(C)CC(C)(C)NC(=S)N12` (stereo not drawn), -6.84%; with `CCOC(=O)c1c(NC(=O)CC)sc(C(C)=O)c1C`, 2.45%. As to `O=C(NN=C1CCCCCC1)c1c[nH]c2ccccc12`, the inhibition is -1.9%.
